The sample as a whole holds a higher share of hits than the screen did.
Methyltransferases: Primary Screen for Target Class Profiling of Small Molecule Inhibitors of Methyltransferases. AID 1745853, 2022. purified enzyme, MTase-Glo SAH luminescence; hits give low values. actives 3.9% (n = 25,000). calls only at 40 µM; call rule not given here
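Each enzyme was assayed with SAM and its substrate. SAH formation detected by MTase-Glo luminescence; single-point 40 uM screen[…].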
An asterisk follows results filed as active; i = inactive; + = active, no number; ! = not confirmed by another sample. On the % scale 0 is the no-effect control and ±100 the full control effect.

SMILES | Methyltransferases
CCOC(=O)c1cccc(NS(=O)(=O)c2ccc3[nH]c(=O)[nH]c3c2)c1 | i
CCC(C)NC(=O)c1ccc2c(=O)n(CCC(C)C)c3nn(Cc4cccc(F)c4)c(=O)n3c2c1 (stereo not drawn) | i
Cc1cccc(CN2C(=O)c3cc4ccccc4n3CC2(C)C(=O)NCc2ccccc2)c1 (stereo not drawn) | i
COC(=O)c1ccc2c(=O)[nH]c3c(C(=O)NCc4ccc5c(c4)OCO5)sc(=S)n3c2c1 | i
CCCN1C(=O)c2cc(C(=O)N3CCN(c4ccccc4F)CC3)nn2CC1(C)C(=O)NC1CCCC1 (stereo not drawn) | i
COc1ccc(N2C(=O)c3cc(C(C)(C)C)nn3CC2(C)C(=O)NC2CCCCCC2)cc1 (stereo not drawn) | i
Cc1cc(C)cc(NC(=O)CSc2nnc3n(CC(C)C)c(=O)c4ccc(C(=O)NC(C)C)cc4n23)c1 | i
COc1ccc(CCc2nc3c(C)c(-c4c(C)noc4C)c(C)cc3n2CCN2CCOCC2)cc1 | +!
C[C@@]1(C2CCCC2)Cc2cc(OCC(=O)O)c(Cl)c(Cl)c2C1=O | +
NC(=O)COc1cccc(CN2CCN(c3ccc(F)cc3F)CC2)c1 | i
Cc1ccccc1CNC(=O)C1(C)Cc2ccccc2C(=O)N1Cc1cccc(C(F)(F)F)c1 (stereo not drawn) | i
CCc1cc2c(cc3n2CC(C)(C(=O)NC2CCCCCC2)N(Cc2ccc(F)cc2)C3=O)s1 (stereo not drawn) | i
Nc1nc(NCCNc2ncc(-n3ccnc3)c(-c3ccc(Cl)cc3Cl)n2)ccc1[N+](=O)[O-] | +
COc1ccc2c(c1)CC(NS(=O)(=O)c1ccc(C)cc1)CO2 (stereo not drawn) | i
CC1(C)CC[C@]2(C(=O)O[C@@H]3O[C@H](CO)[C@@H](O)[C@H](O)[C@H]3O)CC[C@]3(C)C(=CCC4[C@@]5(C)C[C@@H](O)[C@H](O)C(CO)(CO)C5CC[C@]43C)C2[C@@H]1O (stereo partly drawn) | +
CC(=O)c1ccc(Nc2nc3c(S(=O)(=O)c4ccc(Br)cc4)nnn3c3ccccc23)cc1 | i
CCC1C(=O)N(C)c2cnc(Nc3ccc(C(=O)NC4CCN(C)CC4)cc3OC)nc2N1C1CCCC1 (stereo not drawn) | +
O=C(O)Cc1ccc2oc(-c3ccc(NC(=O)/C=C/c4ccc(Br)cc4)c(F)c3)nc2c1 | i
COCCCN1C(=O)c2ccc(-c3ccco3)n2CC1(C)C(=O)NCc1ccccc1 (stereo not drawn) | i
CC1CCN(S(=O)(=O)c2ccc3c(ccn3CC(=O)NCCc3cccs3)c2)CC1 | i
c1ccc(CN2CCn3c4c(c5ccccc53)CCCC42)cc1 (stereo not drawn) | i
O=C(c1ccccc1Cl)N1CCCC(C(=O)N2CCC(c3ccccc3)CC2)C1 (stereo not drawn) | i
Cc1cccc(Nc2nc(-c3ccncc3)cs2)c1 | +
Cc1c(O)cc(O)c2c(=O)c(O)c(-c3ccc(O)c(O)c3)oc12 | +
Cc1[nH]cnc1C1CCN(c2nc3cccc4c3n2CCC4=O)CC1 | +
SMILES | Methyltransferases
Cc1cnc(Nc2ccc(CN3CCOCC3)cc2)nc1Nc1cccc(S(=O)(=O)NC(C)(C)C)c1 | +
O=C(CSc1nnc2n(Cc3ccccc3)c(=O)c3ccccc3n12)Nc1ccc(F)cc1F | i
CC1CCC(NC(=O)Cn2c(=O)oc3cc(S(=O)(=O)NCc4ccccc4)ccc32)CC1 (stereo not drawn) | i
CC1=CC(=O)CC(C)(CO)C1(O)/C=C/C(C)O[C@@H]1O[C@H](CO)[C@@H](O)[C@H](O)[C@H]1O (stereo partly drawn) | i
CC1=CC(=O)C2C(C)(C)CCCC2(C)C12CCC1(COC(=O)C1)O2 (stereo not drawn) | +
O=C(CCc1nnc2n(Cc3ccccc3)c(=O)c3ccccc3n12)NCCc1c[nH]c2ccccc12 | i
C[C@@]12C[C@]3(O)O[C@H](O1)[C@]1(COC(=O)c4ccccc4)[C@H]3C[C@@]12O[C@@H]1O[C@H](COC(=O)c2ccccc2)[C@@H](O)[C@H](O)[C@H]1O | i
CCOc1ccc(N2C(=O)c3cc(C(=O)OC)nn3CC2(C)C(=O)NC2CCCCC2)cc1 (stereo not drawn) | i
CC(C)CCn1c(=O)c2ccccc2n2c(SCC(=O)Nc3cccc(Cl)c3)nnc12 | i
O=C(/C=C/c1ccc(O)cc1)OC[C@@]1(O)C=C[C@@H]2C(C(=O)O)=CO[C@@H](O[C@@H]3O[C@H](CO)[C@@H](O)[C@H](O)[C@H]3O)[C@@H]21 | +
CCOc1ccccc1C(=O)NC1CCN(c2cc(C)cc(C)c2)C1=O (stereo not drawn) | i
CC1CCC(NC(=O)C2(C)Cn3c(cc4occc43)C(=O)N2Cc2ccc(Cl)cc2)CC1 (stereo not drawn) | i
CCCCNc1ccc(-c2ccc(CN3CCOCC3)cn2)c(NC2CCC(O)CC2)c1 (stereo not drawn) | i
COc1ccccc1NC(=O)Cn1nc2n(CCCOC(C)C)c(=O)c3ccccc3n2c1=O | i
CCC(C)NC(=O)c1ccc2c(=O)n(Cc3ccccc3)c3nn(Cc4ccc(Cl)cc4)c(=O)n3c2c1 (stereo not drawn) | i
C=C[C@H]1[C@H](O[C@@H]2O[C@H](CO)[C@@H](O)[C@H](O)[C@H]2O)OC=C2C(=O)OCC[C@]21O | i
COc1ccc(CN2C(=O)c3cc4sccc4n3CC2(C)C(=O)NC2CCCCCC2)cc1 (stereo not drawn) | i
CCOCCCNc1nc2c(S(=O)(=O)c3cc(C)ccc3C)nnn2c2ccccc12 | i
COc1ccc(CN2C(=O)c3nc4ccccc4n3CC2(C)C(=O)NC2CCCCCC2)cc1 (stereo not drawn) | i
CC(Oc1cc(-n2cnc3ccc(CN4CCN(C)CC4)cc32)sc1C(N)=O)c1ccccc1C(F)(F)F (stereo not drawn) | +
CN1C(=O)c2cc(C(=O)NC3CCN(Cc4ccccc4)CC3)nn2CC1(C)C(=O)NCc1ccccc1 (stereo not drawn) | i
COC(=O)NCCNC(=O)c1cccc(-c2ccc(SC)cc2)c1 | i
Nc1ccc(-c2nc3ccc(-c4nc5ccc(N)cc5[nH]4)cc3[nH]2)cc1 | i
Cc1cccc(NC(=O)Cn2nc3n(C)c(=O)c4ccc(C(=O)NC5CCCCC5)cc4n3c2=O)c1 | i
CC(C)c1cc2c(c(O)c1O)[C@@]13CCCC(C)(C)[C@@H]1[C@H](OC3=O)C2=O | i
SMILES | Methyltransferases
CC1(C(=O)NC2CCCCCC2)Cn2c(cc3ccccc32)C(=O)N1Cc1cccnc1 (stereo not drawn) | i
Oc1cc2c(cc1O)C(c1ccccc1)CNCC2 (stereo not drawn) | +
CCCn1c(=O)c2ccc(C(=O)NC3CCCC3)cc2n2c(=O)n(Cc3ccc(Cl)cc3)nc12 | i
Cn1cc(-c2cnn3c(N)c(Br)c(C4CCCNC4)nc23)cn1 (stereo not drawn) | +
COC(=O)C1=CO[C@@H](O[C@@H]2O[C@H](CO[C@@H]3O[C@H](COC(=O)/C=C/c4ccc(O)cc4)[C@@H](O)[C@H](O)[C@H]3O)[C@@H](O)[C@H](O)[C@H]2O)[C@@H]2C(CO)=CC[C@H]12 | i
OC[C@H]1O[C@@H](OC[C@H]2O[C@@H](OC/C=C/c3ccccc3)[C@H](O)[C@@H](O)[C@@H]2O)[C@@H](O)[C@@H]1O | i
NC(=O)C1CCN(C(=O)CCc2nnc3n(Cc4ccc(F)cc4)c(=O)c4ccccc4n23)CC1 | i
CCCn1c(=O)c2ccc(C(=O)NC3CCCC3)cc2n2c(=O)n(CC(=O)c3ccc(OC)cc3)nc12 | i
CCCSCCCN1C(=O)c2nc3ccccc3n2CC1(C)C(=O)NC1CCCCC1C (stereo not drawn) | i
CNCCC(Oc1ccccc1OC)c1ccccc1 (stereo not drawn) | i
O=C(NC1CCCC1)N1CCCC(C(=O)N2CCC(c3nc4ncccc4[nH]3)C2)C1 (stereo not drawn) | i
